{"source": "PubChem BioAssay (Tox21)", "note": "Inconclusive results are not listed. Entries that show only a call come without a potency. Activity calls are given as the source filed them. The call rests on the fitted dose curve; in most records, active means well fitted cell-killing curve with a large enough effect in the repeat runs; inconclusive means weak or mixed curves, or effect the other way; inactive means flat fitted curve, though single readings scatter. Further: nearly all actives have a fitted effect of over 45% in size."}
{"assay": "qHTS assay to identify small molecule agonists of the constitutive androstane receptor (CAR) signaling pathway - cell viability counter screen (AID 1224836); further: potency means the concentration at half of the fitted maximal effect", "settings": "HepG2-CYP2B6-hCAR viability, CellTiter-Fluor, 23 h, PK11195 added to every well; series mostly up to 92.4 µM", "how_it_was_run": "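Counter screen multiplexed with the CAR reporter readout: HepG2 cells co-transfected with hCAR and the CYP2B6-2.2kb construct receive a 15-concentration compound series and 0.75 uM PK11195 (final), then CellTiter-Fluor fluorescence is read after 23 h.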"}
{"smiles": "CC(C)CCCC(=O)O", "Potency": "inactive"}
{"smiles": "CCC(C(=O)OCCN(CC)CC)c1ccccc1", "note": "(centres undefined)", "Potency": "inactive"}
{"smiles": "CCn1nc(C)c2c1C(=O)NCC(c1ccc(O)cc1)=N2", "Potency": "inactive"}
{"smiles": "COC(=O)CC(=O)C(C)(C)C", "Potency": "inactive"}
{"smiles": "Cc1ccccc1N1C(=O)c2cc(S(N)(=O)=O)c(Cl)cc2NC1C", "note": "(centres undefined)", "Potency": "inactive"}
{"smiles": "O=C(O)c1c(O)c(-c2ccccc2)nc2ccccc12", "Potency": "inactive"}
{"smiles": "CC1(C)O[C@@H]2C[C@H]3[C@@H]4CCC5=CC(=O)C=C[C@]5(C)[C@H]4[C@@H](O)C[C@]3(C)[C@]2(C(=O)CO)O1", "Potency": "inactive"}
{"smiles": "NC(=O)N(O)[C@@H]1COc2cc(OCc3ccccc3)ccc21", "Potency": "inactive"}
{"smiles": "CCOC(=O)C(C)Oc1ccc(Oc2nc3ccc(Cl)cc3o2)cc1", "note": "(centres undefined)", "Potency": "inactive"}
{"smiles": "O=c1[nH]c2ccc(S(=O)CCN3CCC(Cc4ccc(F)cc4)CC3)cc2o1", "note": "(centres undefined)", "Potency": "inactive"}
{"smiles": "CCCCC(CC)COC(=O)COc1ccc(Cl)cc1C", "note": "(centres undefined)", "Potency": "inactive"}
{"smiles": "O=S1OCCO1", "Potency": "inactive"}
{"smiles": "CNC(=S)NC", "Potency": "inactive"}
{"smiles": "C/C(=N/NC(=O)c1ccncc1)C(=O)O", "Potency": "inactive"}
{"smiles": "CO/N=C1\\CN(c2nc3c(cc2F)c(=O)c(C(=O)O)cn3C2CC2)CC1CN", "note": "(centres undefined)", "Potency": "inactive"}
{"smiles": "O=C(O)c1ccc(CO)o1", "Potency": "inactive"}
{"smiles": "CCCOc1ccc(S(=O)(=O)N2CCN(CC)CC2)cc1-c1nc2c(CC)n(Cc3ccccn3)nc2c(=O)[nH]1", "Potency": "inactive"}
{"smiles": "O=C(CCC1CCN(Cc2ccccc2)CC1)c1ccc2c(c1)NCCCC2", "Potency": "inactive"}
{"smiles": "CCOC(=O)OCC", "Potency": "inactive"}
{"smiles": "CC(C)(C)CC(C)(C)c1ccc(OCCO)cc1", "Potency": "48.3 µM (active)"}
{"smiles": "CSc1ccc(Oc2ccc(S(N)(=O)=O)cc2CN(C)C)cc1C", "Potency": "inactive"}
{"smiles": "CCCCOC(=O)CCS", "Potency": "inactive"}
{"smiles": "COc1ccc([C@@H]2Sc3ccccc3NC(=O)[C@@H]2O)cc1", "Potency": "inactive"}
{"smiles": "CCCCCCOC(=O)C(C)C", "Potency": "inactive"}
{"assay": "qHTS assay to identify small molecule antagonists of the constitutive androstane receptor (CAR) signaling pathway - cell viability counter screen (AID 1224837)", "settings": "HepG2-CYP2B6-hCAR viability, CellTiter-Fluor, 23 h, co-treated with 50 nM CITCO; series mostly up to 92.4 µM", "how_it_was_run": "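Multiplexed cytotoxicity read-out for the CAR antagonist screen: double-stable HepG2-CYP2B6-hCAR cells co-treated with 50 nM CITCO (final) and compound over 15 concentrations, incubated 23 hr, then assessed by CellTiter-Fluor fluorescence.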"}
{"smiles": "CCCC(=O)O[C@]1(C(=O)COC(=O)CC)CC[C@H]2[C@@H]3CCC4=CC(=O)CC[C@]4(C)[C@H]3[C@@H](O)C[C@@]21C", "activity change, negative = cytotoxicity": "6.46% [at 19 µM] (inactive)"}
{"smiles": "O=C(Nc1ccc([N+](=O)[O-])cc1)Nc1ccc([N+](=O)[O-])cc1", "Potency": "inactive"}
{"smiles": "CCCCCCCC/C=C\\CCCCCCCC(=O)OC(CO)CO", "Potency": "inactive"}
{"smiles": "Nc1nc(Cl)nc2c1ncn2[C@@H]1O[C@H](CO)[C@@H](O)[C@@H]1F", "Potency": "inactive"}
{"smiles": "OC(CCCN1CCCCC1)(c1ccccc1)c1ccccc1", "Potency": "inactive"}
{"smiles": "CC(=O)[C@H]1CC[C@H]2[C@@H]3C=CC4=CC(=O)CC[C@@]4(C)[C@@H]3CC[C@]12C", "Potency": "inactive"}
{"smiles": "CCN(Cc1cccc(S(=O)(=O)O)c1)c1ccc(C(=C2C=CC(=[N+](CC)Cc3cccc(S(=O)(=O)[O-])c3)C=C2)c2ccccc2)cc1", "Potency": "inactive"}
{"smiles": "C[N+]1(C)CCC(=C(c2ccccc2)c2ccccc2)CC1", "Potency": "inactive"}
{"smiles": "CCOC(=O)N1CCC(n2c(=O)[nH]c3cc(Cl)ccc32)CC1", "Potency": "inactive"}
{"smiles": "CC(=O)OCC(=O)[C@H]1CC[C@H]2[C@@H]3CCC4=CC(=O)CC[C@]4(C)[C@H]3CC[C@]12C", "Potency": "inactive"}
{"smiles": "CN1Cc2cc(C(=O)N3CCC(C4CCNCC4)CC3)ccc2N[C@@H](CC(=O)O)C1=O", "Potency": "inactive"}
{"smiles": "CN(C)C(=O)Nc1ccc(Oc2ccc(Cl)cc2)cc1", "Potency": "inactive"}
{"smiles": "Nc1ccc(S(=O)(=O)O)c(N)c1", "Potency": "inactive"}
{"smiles": "CCC(=O)Oc1ccc(/C(CC)=C(\\CC)c2ccc(OC(=O)CC)cc2)cc1", "Potency": "inactive"}
{"smiles": "CCCOC(=O)c1ccc(N)cc1", "Potency": "inactive"}
{"smiles": "O=C(CCCCCCCCC#CI)Oc1ccccc1", "Potency": "inactive"}
{"smiles": "CC(C)CCCC(=O)O", "Potency": "inactive"}
{"smiles": "CCC(C(=O)OCCN(CC)CC)c1ccccc1", "note": "(centres undefined)", "Potency": "inactive"}
{"smiles": "CCn1nc(C)c2c1C(=O)NCC(c1ccc(O)cc1)=N2", "Potency": "inactive"}
{"smiles": "COC(=O)CC(=O)C(C)(C)C", "Potency": "inactive"}
{"smiles": "Cc1ccccc1N1C(=O)c2cc(S(N)(=O)=O)c(Cl)cc2NC1C", "note": "(centres undefined)", "Potency": "inactive"}
{"smiles": "O=C(O)c1c(O)c(-c2ccccc2)nc2ccccc12", "Potency": "inactive"}
{"smiles": "CC1(C)O[C@@H]2C[C@H]3[C@@H]4CCC5=CC(=O)C=C[C@]5(C)[C@H]4[C@@H](O)C[C@]3(C)[C@]2(C(=O)CO)O1", "Potency": "inactive"}
{"smiles": "NC(=O)N(O)[C@@H]1COc2cc(OCc3ccccc3)ccc21", "Potency": "inactive"}
{"smiles": "CCOC(=O)C(C)Oc1ccc(Oc2nc3ccc(Cl)cc3o2)cc1", "note": "(centres undefined)", "Potency": "inactive"}
{"smiles": "O=c1[nH]c2ccc(S(=O)CCN3CCC(Cc4ccc(F)cc4)CC3)cc2o1", "note": "(centres undefined)", "Potency": "inactive"}
{"smiles": "CCCCC(CC)COC(=O)COc1ccc(Cl)cc1C", "note": "(centres undefined)", "Potency": "inactive"}
{"smiles": "O=S1OCCO1", "Potency": "inactive"}
{"smiles": "CNC(=S)NC", "Potency": "inactive"}
{"smiles": "C/C(=N/NC(=O)c1ccncc1)C(=O)O", "Potency": "inactive"}
